Data reported in PubChem BioAssay AID1851 (National Center for Advancing Translational Sciences (NCATS), 2009).
Where “and” joins values, the source holds several entries; their conditions need not be identical. Equal entries are not always repeated. Screen size: about 16,000 compounds; about 5,700 (36%) were called active. Roughly 24% stayed inconclusive and do not appear here. Calls follow the shape of the dose curve; as a rule, active = well fitted curve in the direction sought with a large enough effect; inconclusive = small, poorly fitted or top-dose-only effect, or effect the other way; inactive = no such curve, though single readings can be large or run the other way. This is one part of the list.

Target: Cytochrome P450 1A2 (Homo sapiens) (UniProt P05177)
Test: Cytochrome panel assay with activity outcomes
Conditions: recombinant CYP, pro-luciferin dealkylation, luminescence, p450-cyp1a2; series mostly up to 57.1 µM
% is scaled to controls: 0 for no effect and ±100 for the full control effect.

Cytochrome P450 1A2 (Homo sapiens), sequence (P05177 whole entry, looked up): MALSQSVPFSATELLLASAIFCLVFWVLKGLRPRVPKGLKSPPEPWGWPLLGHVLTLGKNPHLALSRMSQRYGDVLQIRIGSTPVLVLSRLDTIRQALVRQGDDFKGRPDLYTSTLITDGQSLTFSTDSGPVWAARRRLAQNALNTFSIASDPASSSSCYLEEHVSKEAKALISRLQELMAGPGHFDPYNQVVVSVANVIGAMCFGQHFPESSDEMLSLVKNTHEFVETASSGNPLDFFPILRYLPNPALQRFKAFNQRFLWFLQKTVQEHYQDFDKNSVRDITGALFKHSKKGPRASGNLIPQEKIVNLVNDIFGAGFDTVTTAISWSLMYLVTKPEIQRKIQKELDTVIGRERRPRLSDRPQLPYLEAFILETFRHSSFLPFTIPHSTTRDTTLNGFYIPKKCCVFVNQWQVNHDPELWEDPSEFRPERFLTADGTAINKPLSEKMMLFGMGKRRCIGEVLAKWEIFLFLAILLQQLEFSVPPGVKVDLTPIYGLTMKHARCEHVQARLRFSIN

Compound | AC50 | activity, negative = inhibition
O=C(O)/C(=C/c1c(C(=O)O)[nH]c2cc(Cl)cc(Cl)c12)c1ccccc1 | 12.6 µM (active) | 
Cc1ccc(C)c(/C(O)=C2\C(=O)C(=O)N(Cc3cccnc3)C2c2cccnc2)c1 (stereo not drawn) | 25.1 µM (active) | 
CC1(C)CCCN(C(=O)c2coc(=O)c(Br)c2)C1 | inactive | 
CCCc1nnc(SCC(=O)N2CCCCC2)n1CC1CCCO1 (stereo not drawn) | inactive | 
O=C1C(Cc2ccccc2)C(c2ccccc2)N1c1ccccc1 (stereo not drawn) | 5.01 µM (active) | 
Cc1nc2c(c(-c3ccccc3)c1C#N)C(=O)c1ccccc1-2 | 0.2 µM (active) | 
c1ccc2c(c1)oc1c(NCCCn3ccnc3)ncnc12 | 0.0562 µM (active) | 
C[C@@](N)(C(=O)O)c1ccc(S(=O)(=O)O)cc1 | inactive | 
Cc1noc(C)c1-c1cc(NC2CC2)ncn1 | 0.316 µM (active) | 
CCOC(=O)c1cnn(CCOC(=O)C(C)(C)C)c1NC(=O)C(C)(C)C | inactive | 
Cc1cnc(CNc2ncncc2-c2ccoc2)cn1 | 12.6 µM (active) | 
CCNc1ncc2nc(C)c(=O)n(Cc3ccc(F)cc3)c2n1 | 1.58 µM (active) | 
Cc1nn(CC(=O)NCc2ccccc2)c(C)c1[N+](=O)[O-] | inactive | 
C/C(Cl)=C\Cn1c(N2CCCC2)nc2c1c(=O)[nH]c(=O)n2C | 14.1 µM (active) | 
COc1cccc2c1OC1(C)CC2/C(=C(\C)O)C(=O)N1 (stereo not drawn) | inactive | 
Clc1ccc(CSCCc2ccncc2)cc1Cl | 0.316 µM (active) | 
Cc1nc2ccccn2c1C(=O)CSc1ccccc1Cl | 8.91 µM (active) | 
C/C(=N\NC(=O)c1[nH]c2c([N+](=O)[O-])cc(C)cc2c1-c1ccccc1)c1cccnc1 | 1.26 µM (active) | 
COCCCN1C(=O)C(=O)/C(=C(/O)c2ccc(OC(C)C)c(C)c2)C1c1ccncc1 (stereo not drawn) |  | 15.5% [at 11.4 µM] (inactive)
CC12CCC(C(=O)Nc3ncc([N+](=O)[O-])s3)(OC1=O)C2(C)C (stereo not drawn) | inactive | 
Cc1oc(-c2ccccc2F)nc1CS(=O)(=O)CC(=O)NCCCN(C)C1CCCCC1 | inactive | 
Cc1ccccc1-c1ccc2ncnc(NC3CC3)c2c1 | 0.126 µM (active) | 
C/C(CCN1CCc2nc(-c3ccccc3)c(-c3ccccc3)cc2C1)=N\OC[C@@H](C)[C@H](OCc1ccccc1)C(C)C |  | -4.9% [at 11.4 µM] (inactive)
CCN(CCO)Cc1csc2cccc(Br)c12 | 11.2 µM (active) | 
Cn1c(=O)c(-c2cccc(C#N)c2)nc2cnc(Oc3ccccc3)nc21 | 1.58 µM (active) | 

Compound | AC50 | activity, negative = inhibition
O=C(NCC1CCCO1)c1ccc(CS(=O)(=O)Cc2ccc(F)cc2)o1 (stereo not drawn) | inactive | 
c1ccc(CNc2ncnc3ccc(-c4ccc5c(c4)OCO5)cc23)cc1 | 0.2 µM (active) | 
CC(Cc1ccccc1)NC(=O)CSc1nc2nc3c(cc2c(=O)n1-c1ccccc1)COC(C)(C)C3 (stereo not drawn) | inactive | 
Cc1ccc(Sc2ccc(NC(=O)c3ccc(S(C)(=O)=O)cc3Cl)cc2)cc1 | inactive | 
CC(C)(C)NC(=O)Cn1cnc([N+](=O)[O-])n1 | inactive | 
COc1ccc(CCN(C)CCc2ccc(OC)c(OC)c2)cc1OC | inactive | 
COc1ccccc1CCn1c(=O)c(-c2cccs2)nc2cncnc21 | 2 µM (active) | 
O=C(Nc1nc2ccccc2n1CCN1CCCCC1)C1CCCCC1 | inactive | 
CCOc1ccc(CC(=O)C2C(=O)CCCC2=O)cc1OCC | 10 µM (active) | 
O=C(c1ccco1)N1CCC2(CCCN(Cc3ccccc3)C2)CC1 | inactive | 
Cc1ccc(S(=O)(=O)Oc2ccc(C3C4=C(CCCC4=O)OC4=C3C(=O)CCC4)cc2)cc1 | inactive | 
CN(C)CCCN1CCC2(CCC(C(C)(C)C)CC2)CC1 |  | -1.31% [at 11.4 µM] (inactive)
CCOc1ccc(N=C2NC(=O)C(CC(=O)O)S2)cc1 (stereo not drawn) | inactive | 
Cc1c(NC(=O)CN2CCN(c3ccccc3)CC2)c(=O)n(-c2ccccc2)n1C | inactive | 
N[C@@H](C(=O)O)[C@H](CC(=O)O)c1ccc(Cl)cc1 | inactive | 
O=C(CSCc1cccc(Br)c1)N/N=C/c1ccc2c(c1)OCO2 | 2.51 µM (active) | 
COc1cc(/C=C(\C#N)C(=O)NCC2CCCO2)c([N+](=O)[O-])cc1OC (stereo not drawn) | 4.47 µM (active) | 
Clc1ccc(CSc2nnc(-c3cccnc3)o2)cc1 | 3.55 µM (active) | 
CNCCCC1c2ccccc2C=Cc2ccccc21 | inactive | 
COc1cc(/C=C/C(=O)O)cc(S(=O)(=O)NCCCO)c1OC | inactive | 
CC(C)NC(=O)C(C)n1cccc1C(=O)c1ccccc1 (stereo not drawn) | 25.1 µM (active) | 
CCOc1cc(CN2CCN(c3ccc(C(C)=O)cc3)CC2)ccc1OC | inactive | 
O=S(=O)(c1ccccc1)N1CCC2(CCN(c3ncccn3)CC2)CC1 | inactive | 
CCCC(=O)Nc1c(C)n[nH]c1C | inactive | 
O=C(c1ccncc1)N1CCC2(CCCN(Cc3ccncc3)C2)CC1 | 6.31 µM (active) | 

Compound | AC50 | activity, negative = inhibition
COC(=O)N1CCC2(CCN(C(=O)Nc3ccccc3)CC2)CC1 | inactive | 
COc1ccc(CN(CCC#N)C(=S)NC(=O)c2ccccc2)cc1 | 5.01 µM (active) | 
Cc1cccc(CNc2ncncc2-c2ccc3c(c2)OCO3)c1 | 0.126 µM (active) | 
CCOc1ccc(NC(=O)CN2CCN(S(=O)(=O)c3ccc(Cl)cc3)CC2)cc1 | 25.1 µM (active) | 
CN1CCN(NC(=O)c2cccc(F)c2)CC1 | inactive | 
CO[C@H]1COC(=O)[C@@H](CCSC)NC(=O)C/C=C\[C@@H](C)[C@H](OC)COC(=O)[C@@H](OCc2ccccc2)/C=C\[C@@H]1C |  | -4.15% [at 11.4 µM] (inactive)
CC(C)NC[C@H](O)c1ccc(NS(C)(=O)=O)cc1 | inactive | 
COc1ccc2[nH]cc(CCNc3ncncc3-c3cccnc3)c2c1 | 0.316 µM (active) | 
Cn1ncc2c(Nc3cccc(C(=O)O)c3)ncnc21 | inactive | 
O=C(COc1ccc(Br)cc1)Nc1ccc([N+](=O)[O-])cn1 | 2 µM (active) | 
NNC(=O)[C@@H](O)[C@H](O)[C@H](O)CO |  | -0.774% [at 11.4 µM] (inactive)
C1=C(CN2CCOCC2)COc2c1cccc2OC[C@@H]1CNCCO1 | 12.6 µM (active) | 
N#Cc1cccc(-c2nccc(-n3ccnc3)n2)c1 | 0.2 µM (active) | 
CCCCn1nnnc1SCC(=O)c1cc(Cl)ccc1OC | 4.47 µM (active) | 
Cc1cc(N)n(-c2ccc3ccccc3c2)n1 | 2 µM (active) | 
COc1ccc(CNc2ncnc3ccc(-c4ccccc4OC)cc23)c(OC)c1 | 3.16 µM (active) | 
CC(=O)N1CCc2cc(S(=O)(=O)CCC(=O)Nc3c(C)n(C)n(-c4ccccc4)c3=O)ccc21 | inactive | 
O=C(O)CC[C@]1(C(=O)O)CCC(=O)c2ccccc21 |  | -9.13% [at 11.4 µM] (inactive)
Clc1cc2c(c(CSC3=NCN(CC4CC4)CN3)c1)OCOC2 | 3.16 µM (active) | 
COc1ccc2cc(C(=O)CCC(=O)O)ccc2c1 | 0.794 µM (active) | 
O=C1Nc2ccccc2C(O)(C(=O)NCc2ccc3c(c2)OCO3)N1c1ccc(Cl)c(Cl)c1 (stereo not drawn) | inactive | 
C[C@H](O)C(=O)Nc1c(I)c(C(=O)NC(CO)CO)c(I)c(C(=O)NC(CO)CO)c1I |  | 0.269% [at 25.6 µM] (inactive)
CN/C(=C\[N+](=O)[O-])NCCSCc1csc(CN(C)C)n1 |  | -4.81% [at 25.6 µM] (inactive)
CO[C@@H]1COC(=O)C/C=C\[C@H](C)[C@@H](NS(=O)(=O)c2ccc(C)cc2)COC(=O)C/C=C\[C@@H]1C |  | -5.33% [at 11.4 µM] (inactive) and -2.04% [at 11.4 µM] (inactive)
O=C1C2=C(NC(=S)NC2c2ccc(Cl)cc2)NC(c2ccc(Cl)cc2)N1c1ccc(Cl)cc1 (stereo not drawn) | 12.6 µM (active) | 

Compound | AC50 | activity, negative = inhibition
Cc1ccccc1OCC(=O)Nc1sc(C(=O)Nc2cccc(C)c2C)c(C)c1C#N | inactive | 
Nc1nc2c(c(=O)[nH]1)N(C=O)[C@H](CNc1ccc(C(=O)N[C@@H](CCC(=O)O)C(=O)O)cc1)CN2 | inactive | 
O=C(NCCCCc1ccccc1)C1CC(c2ccccc2[N+](=O)[O-])=NO1 (stereo not drawn) | 2.24 µM (active) | 
COc1ccc(CNc2ncncc2-c2ccccc2C)c(OC)c1 | 10 µM (active) | 
CC(C)CCOc1ccc(NC(=O)C2OC3OC(C)(C)OC3C3OC(C)(C)OC23)cc1 (stereo not drawn) | inactive | 
O=C(O)/C(=C\c1ccccc1)c1ccccc1 |  | -20.8% [at 11.4 µM] (inactive)
CCN1CCc2c(sc(N)c2C(N)=O)C1 | inactive | 
CCN(CC)S(=O)(=O)c1ccc(OC)c(NC(=O)c2cc([N+](=O)[O-])ccc2Cl)c1 | inactive | 
O=c1cnc2cnc(Nc3ccccc3)nc2n1Cc1ccc(F)cc1 | 1 µM (active) | 
CC(C)c1ccc(O)c(NC(=O)c2ncn[nH]2)c1 | 15.8 µM (active) | 
CCN1CCN(S(=O)(=O)c2ccc(Cl)c(C(=O)Nc3nnc(CC(C)C)s3)c2)CC1 | inactive | 
O=C(NC[C@@H](O)CO)c1c(I)c(C(=O)NC[C@@H](O)CO)c(I)c(N(CCO)C(=O)CO)c1I | inactive | 
Cc1ccc2nc(NC(=O)COC(=O)CSc3nc(C)cc(C)n3)sc2c1 | 0.891 µM (active) | 
COc1ccc(CNC(=O)C2CC(c3cccc([N+](=O)[O-])c3)=NO2)cc1 (stereo not drawn) | 15.8 µM (active) | 
COc1ccc(CN2CCN(C(=O)CC(C)C)CC2)c(OC)c1OC | inactive | 
Cc1ccn2c(NC(=O)c3ccccc3)c(-c3cccs3)nc2c1 | 22.4 µM (active) | 
CC(C)(C)C(=O)N(CCN(C(=O)C(C)(C)C)c1ccccc1)c1ccccc1 | inactive | 
Nc1nc(Cl)nc2c1ncn2[C@@H]1O[C@@H](COP(=O)(O)OP(=O)(O)OP(=O)(O)O)[C@@H](O)[C@H]1O | inactive | 
C/C(=N\NC(=S)Nc1cccc(C)c1)c1ccccc1 | 0.891 µM (active) | 
CS(=O)(=O)Nc1cccc(-c2cc(NCc3ccccc3)ncn2)c1 | 12.6 µM (active) | 
COc1cccc(-c2cncnc2NCc2cccnc2)c1 | 0.794 µM (active) | 
COc1ccc(NC(=O)N2CC[C@@]3(CCCN(C(=O)c4cc(C(F)(F)F)cc(C(F)(F)F)c4)C3)C2)cc1 | inactive | 
CCN1CCN(C(c2ccccn2)c2c(NC(=O)c3ccccc3)sc(C)c2C)CC1 (stereo not drawn) | inactive | 
